Screens: PubChem BioAssay, several laboratories
RAM inhibit: yeast RAM network inhibition; S. cerevisiae dse1pr::URA3 reporter, 5-FOA growth OD615, 2 d; analog-sensitive cbk1-as2 kinase mutant strain; inhibition, % at 50 µM; hit rate 1.8% among 190,000;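 active = inhibition above a set limit, 3 SD over mean compound inhibition, cut at about 8.4% in these data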;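 also: 0% = DMSO-only wells with no growth and 100% = 10 µM 1-NA-PP1 full growth; inhibition rescues growth on 5-FOA so higher OD means more RAM inhibition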
CHOP inh: CHOP inhibition in unfolded protein response. CHO-K1 CHOP-promoter luciferase, tunicamycin-induced, 15-18 h. inhibition, % at 10 µM. hit rate 3.8% among 220,000. AID 2732;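 active = compounds that reduced the stress-induced luciferase reporter signal by more than about 70% of percent inhibition, limit read from the data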;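 also: 0% = tunicamycin plus vehicle and 100% = wells without tunicamycin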
L major viab: inhibitors of Leishmania major promastigote growth; Leishmania major promastigotes, resazurin fluorescence viability; inhibition, % at 10 µM; hit rate 9% among 200,000; AID 1063; in the data active = inhibition above about 50%;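 also: promastigotes grown with compound for 44 hours at 28 °C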
WT yeast gro inh: growth inhibition of WT yeast, mitochondrial fusion screen; mitochondrial fusion phenotypic screen, WT strain; inhibition, % at 10 µM; hit rate 2.1% among 190,000; AID 1362; in the data active = inhibition above about 58%; tested in S. cerevisiae
Starred values were filed as active, the others as inactive; x = not tested or not shown. A selection: hits, their analogues and other compounds. The true share with any hit is near 13%.

SMILES	RAM inhibit	CHOP inh	L major viab	WT yeast gro inh
COc1ccc2cc(C(=O)C3CCCN(C(=O)c4cc5nc(C)cc(C)n5n4)C3)ccc2c1 (configuration not stated)	0	-11	5	-6
CC1CC(C)C[N+](=C2C=C(N3CCCC3)CC(C)(C)C2)C1 (configuration not stated)	0	36	100*	6
CCOC(=O)C1=C(O)c2ccccc2C(=O)/C1=C\c1ccc(CC)cc1	6	87*	-5	9
Fc1ccc(-c2nnc(NC3=NCCCCC3)o2)cc1	4	75*	-15	6
COc1ccc(-c2noc(CCC(=O)NCCCN3CCN(c4ccc(F)cc4)CC3)n2)cc1	0	24	14	-3
O=C(CSc1ccccc1)Nc1ccc(-c2nc3ccccc3[nH]2)cc1	6	94*	4	-1
COc1ccc(OC)c(C(=O)C2COC(=O)C2)c1 (configuration not stated)	-1	11	56*	21
c1ccc(-c2csc(-n3cnnn3)n2)cc1	2	-6	-3	-6
Cc1ccccc1NC(=O)c1oc(=O)c2ccccc2c1-c1ccccc1	5	29	44	-1
CCC(=O)N1CN(S(=O)(=O)c2ccc(C)cc2)CC1C (configuration not stated)	1	12	1	17
Cc1cccnc1Nc1nc(-c2ccc(O)cc2)cs1	1	21	99*	54
CN1CCc2cccc3c2C1Cc1ccc(O)c(O)c1-3 (configuration not stated)	x	74*	x	x
CCOc1cc(N2CCOCC2)c(OCC)cc1NC(=O)COc1ncnc2ccccc12	1	-5	-1	-1
O=C(c1ccc2c(c1)OCO2)C1CCCN(C2CCN(CCc3ccccc3)CC2)C1 (configuration not stated)	1	-3	98*	2
CC(=O)Nc1nc(Cn2nnc(-c3ccc4c(c3)OCO4)n2)nc(N(C)C)n1	1	6	1	10
CN1CCN(C(=S)c2ccc(N(C)C)cc2)CC1	4	-5	94*	1
Nc1nn2cc(-c3ccccc3)nc2c2ccccc12	4	6	87*	44
CCOC(=O)C1=C(N)OC2=C(C(=O)CC(C)(C)C2)C1c1ccoc1 (configuration not stated)	1	9	-5	-4
COc1ccc(Cl)cc1C(=O)Nc1ccc(CN2CCCCC2)cc1	1	10	98*	-8
Cc1ccc(C(C)C)c(OCCCN(C)Cc2ccccc2)c1	-1	75*	96*	43
C/C(N)=C(/C#N)C(=O)CSc1nc2scc(-c3ccc(F)cc3)c2c(=O)n1C	7	24	-8	0
CCOC(=O)C1=C(C)NC(C)=C(C(=O)OCC)C1C(=O)OCC(=O)N1CCc2ccccc21	0	46	97*	14
O=Cc1ccc(-c2ccc([N+](=O)[O-])cc2Cl)o1	1	5	60*	13
CC(C)(C)NC(=S)NCc1ccc2c(c1)OCO2	0	12	56*	-3
O=C(Nc1nc(-c2ccc(S(=O)(=O)N3CCCCCC3)cc2)cs1)c1ccccc1	1	-3	12	13
SMILES	RAM inhibit	CHOP inh	L major viab	WT yeast gro inh
CC1(C)CC2CC(C)(CN2C(=O)COc2cccc3ccccc23)C1 (configuration not stated)	2	91*	10	12
CCOC(=O)c1sc2ncn(/N=C/c3ccc(O)cc3)c(=O)c2c1C	1	60	94*	36
O=S(=O)(NCC1NCCc2ccccc21)c1ccccc1 (configuration not stated)	0	11	-3	-14
O=[N+]([O-])c1ccc(Sc2cccc3cccnc23)c([N+](=O)[O-])c1	3	15	96*	7
CC(NC(=O)c1ccccc1)c1ccc(F)cc1 (configuration not stated)	0	-29	4	-5
CC1CN(CC(=O)NN=C(c2ccccc2)c2ccccc2)CC(C)O1 (configuration not stated)	0	7	1	6
COC1=C/C(=C/c2c(N)n3nc(-c4ccc(C)cc4)sc3nc2=O)C=CC1=O	2	12	74*	0
CCCn1c(NCc2cc(OC)ccc2OC)nc2ccccc21	1	2	33	-29
O=C(CSc1nccn1-c1ccccc1)c1ccc(Br)cc1	11*	-41	-2	9
C=CCn1c(SCC(=O)Nc2ccc(-c3nc4ccc(C)cc4s3)cc2)nnc1-c1ccncc1	8	-12	50*	-21
O=C(Nc1ccc(F)cc1)Nc1cc(S(=O)(=O)N2CCOCC2)ccc1N1CCCC1	2	0	0	2
Nc1nnc(CC(=O)N/N=C/c2ccc(-c3ccccc3Cl)o2)s1	1	25	-4	-3
CCOc1ccc2cc(C#N)c(SCC(=O)N3CCCC3)nc2c1	x	x	25	x
Cc1ccc(-n2c(C)cc(C(=O)CN3CCOCC3)c2C)cc1	0	-5	6	-8
O=C1NC(=O)/C(=C/c2cccc([N+](=O)[O-])c2)N1	x	11	x	x
CCCCNC(=O)Cn1cnc2ccc(S(=O)(=O)N3CCC(C)CC3)cc2c1=O	3	12	-4	3
CCc1ccc(NC(=S)N(Cc2ccccc2)Cc2ccccn2)cc1	1	11	22	68*
COc1ccc(-c2cc(-c3ccc(OC)c(OC)c3)n[nH]2)c(O)c1	0	12	99*	55
Cc1nnc(NC(=O)c2ccc(S(=O)(=O)N(C)Cc3ccccc3)cc2)o1	1	45	77*	41
CCOC(=O)N1CCC(Nc2c(OCC)c(=O)c2=O)CC1	0	4	-3	9
CC(C(=O)OCC(=O)Nc1ccc(S(=O)(=O)N2CCCCC2)cc1)N1C(=O)c2ccccc2C1=O (configuration not stated)	1	9	-1	6
COCC(C)N1CC(O)=C(c2nc(-c3ccc(Cl)cc3)cs2)C1=N (configuration not stated)	3	37	46	5
CCOC(=O)c1cnc(SCC(=O)Nc2sc(C)c(C)c2C#N)nc1N	3	71*	0	-24
CC(C)n1cc(CN2CCCC(CO)(Cc3cccc(Cl)c3)C2)cn1 (configuration not stated)	1	9	87*	5
Cc1cc(C(=O)Cn2nc(C(=O)O)c3ccccc3c2=O)c(C)n1CCc1ccc(Cl)cc1	2	26	30	22
